Assay outcomes as filed in PubChem BioAssay.
Hits are enriched below; roughly 6.1% of the tested compounds scored in any of these assays.
D1 antagonist: Antagonist of Human D 1 Dopamine Receptor: qHTS; activity change, negative = inhibition, % at 10 µM; D(1A) dopamine receptor (Homo sapiens), P21728; 3.2% of 360,000 active; HEK293 TREx D1 cells, calcium flux, dopamine EC80; stronger effect = lower value; AID 504652, 2011; in the data active = activity change below about -30%; note: % is set by controls: 0 for no effect and ±100 for the full control effect
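Inducible Hek293 Trex D1 cells (tetracycline, overnight, 30 C). Calcium dye 30–90 min RT. Antagonist mode: EC80 dopamine added after 180 s compound read.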
D3 antag: qHTS of D3 Dopamine Receptor Antagonist: qHTS | D(3) dopamine receptor (Homo sapiens), P35462 | AID 652054, 2013 | D3R cells, DiscoveRx beta-arrestin luminescence, antagonist mode; stronger effect = lower value | 2.5% of 360,000 active | max response, negative = inhibition, %; in the data active = max response below about -50%; note: % is set by controls: 0 for no effect and ±100 for the full control effect
Target sequence (P35462 whole entry, looked up): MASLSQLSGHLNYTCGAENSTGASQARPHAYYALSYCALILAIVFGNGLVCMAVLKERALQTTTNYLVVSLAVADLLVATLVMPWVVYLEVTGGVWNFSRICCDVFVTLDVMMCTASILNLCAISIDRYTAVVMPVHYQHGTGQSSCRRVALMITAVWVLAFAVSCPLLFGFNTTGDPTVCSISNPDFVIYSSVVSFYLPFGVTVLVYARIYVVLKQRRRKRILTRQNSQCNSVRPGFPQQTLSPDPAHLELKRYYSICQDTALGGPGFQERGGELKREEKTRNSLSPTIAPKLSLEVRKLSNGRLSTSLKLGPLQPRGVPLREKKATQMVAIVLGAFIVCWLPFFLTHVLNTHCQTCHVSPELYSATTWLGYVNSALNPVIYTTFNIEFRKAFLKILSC
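Cells plated overnight at 1500 cells/well, then exposed to library compounds with dopamine controls for 90 minutes at 37 degrees C. DiscoveRx reagent added for 30–60 minutes at room temperature; luminescence read, quantitative HTS format.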
DRD3 agonist: qHTS of D3 Dopamine Receptor Agonist: qHTS; 0.58% of 410,000 active; D(3) dopamine receptor (Homo sapiens), P35462; D3R DiscoveRx beta-arrestin cells, luminescence, 90 min; max activation, %; in the data active = max activation above about 30%; note: 0% is about no effect
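Agonist-mode cell screen: cells plated at 1500/well and incubated overnight at 37 °C, then exposed to library compounds for 90 min at 37 °C. Detection reagent was added for 30–60 min at room temperature, and luminescence was read.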
ERG-DNA inh: qHTS for Small Molecule Inhibitors of the ERG Ets/DNA interaction | fluorescence polarization, His-ERG Ets domain / labelled DNA | Transcriptional regulator ERG (Homo sapiens), P11308 | AID 624246, 2012 | 0.028% of 370,000 active | Potency, µM (top dose mostly 76.9 µM), for inactives: at the highest dose FP activity, negative = inhibition, actives largely listed as inhibitors; active = well fitted inhibition curve with a large enough effect in the polarisation, with a control signal flat; the % refers to the polarisation;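 note: polarization taken with two DNA probes labelled with fluorescein and Texas red; potency is the fitted concentration of half-maximal effect; % of control where 0% means no effect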
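His-tagged ERG Ets domain (1 uM in the protein solution; 300mM KCl, 50mM Tris-HCl, 1mM EDTA, 1mM DTT, pH 7.5) received compound, then a probe mix of 5 nM fluorescein-DNA and 100nM Texas-615-DNA. Fluorescence polarization was read for both dyes.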
D1 agonist: Allosteric Agonists of the Human D1 Dopamine Receptor: qHTS; D(1A) dopamine receptor (Homo sapiens), P21728; HEK293 T-REx D1 cells, calcium flux, agonist mode; activation, % at 2 µM; 1% of 360,000 active; in the data active = activation above about 30%; note: 0% is about no effect
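Tetracycline-induced HEK293 TREx D1 cells, force-coupled to calcium signalling, were dye-loaded with a no-wash calcium kit. Compound was pin-added after a 10 s baseline. Fluorescence was read kinetically at 1 cycle/s for 180 s, with calcium rises flagged as agonism.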
D1 potentiator: Potentiators of Human D1 Dopamine Receptor: qHTS; D(1A) dopamine receptor (Homo sapiens), P21728; HEK293 TREx D1 cells, calcium flux, dopamine EC20 potentiation; potentiation, % at 10 µM; 0.036% of 360,000 active; AID 504651, 2011; in the data active = potentiation above about 30%; note: 0% is about no effect
* marks the source's active call; other numbers are inactive results; ? = inconclusive; . = no result shown.

SMILES	D1 antagonist	D3 antag	DRD3 agonist	ERG-DNA inh	D1 agonist	D1 potentiator
Cc1ccccc1OCC(=O)N/N=C1\SCC(=O)N1Cc1ccccc1	-43*	9	2	-7%	1	-1
CCOC(=O)N1CCC(n2c(=S)[nH]c3cc(OCC)c(OCC)cc3c2=O)CC1	8	32	5	-10%	2	-4
O=C(c1ccc(Br)s1)N1CCN(Cc2ccc3c(c2)OCO3)CC1	-35*	-95*	-57	-6%	0	-4
COc1ccc(CC2(CO)CCN(Cc3ccc(OC(F)(F)F)cc3)CC2)cc1	6	-20	-19	13%	12	-5
CC(=O)NC(CCS(C)(=O)=O)C(=O)N1CCc2ccccc21 (stereo not given)	1	12	-1	.	2	-6
CC(CNCCCn1ccc(NC(=O)OCc2ccccc2)nc1=O)c1ccccc1 (stereo not given)	.	-51*	-69	0%	.	.
COc1cccc(N2CCN(CC(=O)C34CC5CC(CC(C5)C3)C4)CC2)c1	5	-4	-1	-1%	1	-4
CCOC(=O)c1ccc(NC(=S)NCc2ccccc2)cc1	-56*	-3	4	-2%	22	-17
C#CCOCCOCCOCCNc1nc(N2CCN(C(=O)CCCCCCCCCCNC(=O)[C@H](CCCCN)n3cc(C)nn3)CC2)nc(N2CCN(C(=O)CCCCCCCCCCNC(=O)[C@H](CCCN=C(N)N)n3cc(C[C@@H](C)CC)nn3)CC2)n1	-15	?	-21	9%	4	-5
N#Cc1c(-c2ccccc2)c(C#N)c2nc3ccccc3n2c1N	-6	15	10	4%	13	-1
COc1ccc(CNC(=O)c2ccc(Sc3ccc(Cl)cc3)c(NC(C)=O)c2)c(OC)c1	11	.	2	3%	2	-3
Cc1ccc(S(=O)(=O)Nc2nc3n(n2)C(c2ccc(F)cc2)C=C(c2ccccc2)N3)cc1 (stereo not given)	-11	.	39*	1%	0	1
Cc1cccc(-c2noc(-c3ccc4c(c3)OCO4)n2)c1	-45*	5	3	1%	10	-2
COc1cc(NC(=S)N2CCCC(CO)C2)c(OC)cc1Cl (stereo not given)	0	-1	2	0%	0	-6
CCc1ccc(NC(=O)N(CCCN2CCOCC2)C(C)c2cc3cccc(OC)c3o2)cc1 (stereo not given)	-15	-53*	-14	-1%	0	-4
COc1ccc(CNC(C)CCc2ccccc2)cc1 (stereo not given)	1	-55*	1	-5%	17	-1
O=C(CSc1nc2ccccc2[nH]1)Nc1ccc(F)c(F)c1	-15	-11	-16	.	4	-9
COc1ccc(C(=O)CN2CCN(c3ccc(F)cc3)CC2)cc1	-19	-2	3	3%	2	3
COc1ccc(NC(=O)c2nc[nH]c2C(=O)N2CCN(c3ccccc3)CC2)cc1	-3	-1	-8	-4%	1	-2
Cc1ccc2c(CC(=O)Nc3cccc(C(F)(F)F)c3)coc2c1	-14	.	-7	1%	9	-2
O=C1c2ccccc2C(=O)N1CNc1ccccc1	18	26	1	-5%	0	-5
O=C(N/N=C/c1ccc([N+](=O)[O-])o1)c1cc2ccccc2o1	6	-25	-14	-8%	1	-4
CNCc1c(OCc2ccccc2F)ccc2ccccc12	-81*	?	-10	3%	39*	-3
O=[N+]([O-])c1ccc(S(=O)(=O)c2cccc(C(F)(F)F)c2)nc1	.	-126*	-33	-2%	.	.
O=C(O)CSc1nc(-c2ccccc2)cc(=O)[nH]1	-11	-16	3	.	3	-4
SMILES	D1 antagonist	D3 antag	DRD3 agonist	ERG-DNA inh	D1 agonist	D1 potentiator
COc1ccc(N2CCN(CCCNC(=O)c3ccc4nc(CCc5ccccc5)oc4c3)CC2)cc1	-31*	.	0	2%	35*	-3
C/C(=N\NC(=S)NCC(C)(C)C)c1cc(F)cc(F)c1O	-85*	-88*	-13	31%	22	-11
CN1CCC(N(C)C(=O)c2cc(-c3ccc(F)cc3)nc3ccccc23)CC1	.	23	-1	1%	.	.
CCOc1ccccc1NC(=O)Cn1c(=O)oc2cc(S(=O)(=O)NCc3ccccc3)ccc21	-39*	.	2	-1%	2	-3
C[C@H]1Cn2cnc(C(=O)Nc3cccc(Cl)c3)c2C(=O)N1	.	-22	-15	.	.	.
COc1ccc(/C=N/n2c(=S)n(C)c3ccccc32)cc1OC	.	47	63*	4%	0	1
Nc1nnc(SCC(=O)OCC(=O)c2ccccc2Br)s1	-3	-58*	-27	1%	1	4
Cc1nn(CC(=O)Nc2cccc(O)c2)c(=O)c2ccccc12	.	20	12	.	.	.
N#CCCn1c2ccccc2c2nc3ccccc3nc21	-6	-52*	-4	1%	1	-1
CN1CCC(OC(=O)COc2ccccc2)CC1	5	-15	-3	-12%	2	-8
CC(=O)c1cccc(-c2ccnc3c2CC(C(=O)NCc2ccco2)O3)c1 (stereo not given)	.	-70*	-21	.	.	.
Cc1onc(-c2ccccc2)c1C(=O)NCc1cccc(Cl)c1	0	-23	-10	-8%	1	5
CN(C(=S)Nc1ccc(Oc2ccccc2)cc1)C1CCCCC1	-33*	?	-2	-1%	6	0
C/C(=N\NC(=O)C(C)Oc1ccc([N+](=O)[O-])cc1)c1ccccn1 (stereo not given)	-2	-106*	-90	-2%	2	-8
CCNc1cc2oc(=O)c(CN3CCOCC3)c(C)c2cc1C	6	-67*	-12	-8%	0	-2
CC(C)(C)SCCNC(=O)CN(c1ccc(F)cc1)S(C)(=O)=O	12	-21	-15	3%	0	1
Cc1cc(N2CCN(C)CC2)nc2ccc(NC(=S)NCCN3CCc4ccccc4C3)cc12	4	-76*	-20	6%	4	-6
COc1ccc(NC(=O)c2cnn(-c3ccccc3)c2C)c(OC)c1	5	-61*	0	2%	2	-2
